From PMC5540273 (PLoS ONE, 2017)

System: CDK2
Details: concentration: 1 μM, replicates: in singlicate; n = 1
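Note: KINOMEscan kinase panel screen.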

Row | Structure (SMILES) | %Inh [%]
1 | Cc1ccc(NC(=O)Nc2ccc(Cl)c(C(F)(F)F)c2)cc1-c1ccc(C(=O)Nc2ccncc2)cc1 [GSK1398470] | 0
2 | FC(F)(F)c1ccccc1-c1cc(-c2c[nH]nc2-c2ccccn2)ccn1 [GW679396] | 0
3 | COC(=O)c1cccc(NC(=O)NC2CCN(c3ccnc(Nc4ccc(F)cc4)n3)C2)c1 (centres unmarked) [GSK1379725] | 0
4 | Fc1ccc(-c2nn3cccc(F)c3c2-c2ccncc2)cc1 [GW475620] | 7
5 | Cc1ccc(NC(=O)Nc2ccc(Cl)cc2)cc1-c1ccc(C(=O)Nc2ccncc2)cc1 [GSK1398472] | 0
6 | COC(=O)C(Cc1ccccc1)NC(=O)NC1CCN(c2ccnc(Nc3ccc(F)cc3)n2)C1 (centres unmarked) [GSK1379714] | 0
7 | COc1ccc(Nc2nccc(NCCNC(=O)Nc3cc(C)ccc3C)n2)cc1 [GSK1379899] | 0
8 | Fc1ccc(-c2nc3n(c2-c2ccncc2)CCS3)cc1 [GI98581] | 6
9 | CC(=O)c1cccc(NC(=O)NC2CCN(c3ccnc(Nc4ccc(F)cc4)n3)C2)c1 (centres unmarked) [GSK1379710] | 8
10 | Cc1ccc(-c2nc(Nc3ccncc3)c3ccccc3n2)s1 [GSK189015] | 24
11 | O=c1cc(N2CCOCC2)nc2n(Cc3cccc(Cl)c3Cl)c3ccccc3n12 [GSK2299009] | 0
12 | Cc1ccccc1Cn1ccn2c(=O)cc(N3CCOCC3)nc12 [GSK2269905] | 0
13 | O=C(Nc1n[nH]c2nc(-c3cccs3)c(Br)cc12)C1CCCC1 [SB-743341] | 75
14 | Cn1cncc1-c1cc2c(Nc3ccc(OCc4ccccc4)cc3)ncnc2cn1 [GW281179] | 0
